Consider 14 compounds from PubChem BioAssay.

Assay [1] can be described thus: inhibitors of TNFa-induced NFkB p65 translocation, primary screen, imaging, HUVEC, MLSMR starter and 10KST1 sets (AID 438;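 active means inhibition above 20% together with a positive visual image hit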;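 further: compound added about 3h40 before a 20 min TNFalpha stimulation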;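 on inhibition: signal is the nuclear over cytoplasmic p65 intensity ratio per well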). Particulars: HUVEC TNFa-induced p65 nuclear translocation; cell count: measured here: nuclei count (cytotoxicity indicator), at 2.08 µM; inhibition: at 2 µM, stronger effect = higher value, 0% TNFa-plus-vehicle, 100% no-TNFa wells.
The nature of assay [2]: inhibitors of mutant huntingtin aggregation, primary screen, imaging, exon1htt(103Q)mCFP cells, high-content imaging (AID 483;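 active means visual image review flags a hit and inhibition of aggregation exceeds 20%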;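 further: compound exposure lasted 3 days before fixation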;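 on nuclei count: percent of the per-plate median nuclei count of sample wells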). Conditions: exon1htt(103Q)mCFP cell line, aggregate imaging, at 2 µM; inhibition of aggregation: stronger effect = higher value; nuclei count: measured here: cell count, toxicity.
A short description of assay [3]: inhibitors of E-selectin induction by TNFa, primary screen, imaging, HUVEC, immunofluorescence, MLSMR starter and 10KST1 sets (AID 487;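 active means visually confirmed hit in the image check and inhibition above 20%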;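 on inhibition: signal is fraction of cell area covered by stained E-selectin grains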;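 on nuclei count: 100% = median nuclei count of all wells on the same plate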). Particulars: HUVEC TNFalpha-induced E-selectin immunofluorescence imaging, at 2 µM; inhibition: stronger effect = higher value; nuclei count: measured here: cell number, toxicity.
In assay [4] the target is Voltage-gated potassium channel subunit beta-2 (Rattus norvegicus) (UniProt P62483). Put plainly: KvBeta enzyme negative modulators, primary screen, biochemical, NADPH fluorescence (AID 622).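 Further: slope of raw intensity against log time taken from 70 to 1610 s.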 Particulars: recombinant KvBeta, 4-cyanobenzaldehyde reduction, at 10 µM, stronger effect = higher value.
The target is the same in assay [5]. Put plainly: KvBeta positive modulators, primary screen, biochemical, NADPH fluorescence (AID 623;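 active means NADPH fluorescence slope more negative than the mean of all samples by about 3 SD, 99.7% confidence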;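 further: fluorescence intensity change per second fitted from 20 to 320 s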). Conditions: Recombinant KvBeta, NADPH fluorescence decrease slope, 10 min; at 10 µM; stronger effect = lower value.
Assay [6] has as its target Alpha-2C adrenergic receptor (Homo sapiens) (UniProt P18825). Kind of assay: modulators of alpha2C/GIRK thallium flux, primary screen, cell-based, HEK293 alpha2C/GIRK1/2 (AID 624;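 active means fluorescence slope after compound addition differing from the mean of all screened samples at 99.7% confidence, in either direction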;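 further: slope of fluorescence ratio to pre-addition baseline per second over 15 to 24 s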). Conditions: thallium flux BTC fluorescence, at 10 µM, actives lie on both sides.
Assay [7] can be described thus: inhibitors of Sendai virus-induced IRF3 signaling, primary screen, TLR/RLR signaling modifier project, cell-based, Sendai virus stimulus, luciferase, 10K MLSCN set (AID 602276;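 active means inhibition at or above 50% at 10 µM; inactive means inhibition below 50%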;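 further: firefly luciferase from ISG56 promoter only with Renilla not read in this screen; 0% = Sendai virus plus DMSO and 100% = medium plus DMSO without virus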). Conditions: HEK293 RL24 IRF3 luciferase reporter, at 10 µM, stronger effect = higher value. A general note: Reporter assays use an easily measured gene product as a stand-in for the process of interest.

A short description of assay [8]: inhibitors of poly I:C-induced TLR3 signaling, primary screen, cell-based, poly I:C stimulus, luciferase, 10K MLSCN set (AID 602277;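 active means inhibition of the reporter signal at or above 50%; inactive means inhibition below 50%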). Conditions: HEK293-TLR3 RL24 IRF3 luciferase reporter, at 10 µM, stronger effect = higher value.

Active and inactive are the calls of the source.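 How the source made its calls, unless noted: active means fluorescence slope higher than the sample average by over 3 SD (cut at about -0.22 in these data, passing the limit was not always enough); inactive means the rest.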

Chain of Voltage-gated potassium channel subunit beta-2 (Rattus norvegicus) (P62483 whole entry, looked up): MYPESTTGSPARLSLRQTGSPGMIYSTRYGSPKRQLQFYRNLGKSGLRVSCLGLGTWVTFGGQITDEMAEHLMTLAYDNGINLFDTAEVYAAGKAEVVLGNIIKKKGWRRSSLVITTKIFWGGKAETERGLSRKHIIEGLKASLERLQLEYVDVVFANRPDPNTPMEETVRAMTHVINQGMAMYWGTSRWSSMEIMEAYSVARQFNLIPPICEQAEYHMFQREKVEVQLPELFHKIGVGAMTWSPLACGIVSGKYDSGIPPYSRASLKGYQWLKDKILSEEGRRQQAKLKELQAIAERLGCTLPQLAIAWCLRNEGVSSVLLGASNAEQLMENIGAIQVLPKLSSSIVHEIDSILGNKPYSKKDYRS
Chain of Alpha-2C adrenergic receptor (Homo sapiens) (P18825 whole entry, looked up): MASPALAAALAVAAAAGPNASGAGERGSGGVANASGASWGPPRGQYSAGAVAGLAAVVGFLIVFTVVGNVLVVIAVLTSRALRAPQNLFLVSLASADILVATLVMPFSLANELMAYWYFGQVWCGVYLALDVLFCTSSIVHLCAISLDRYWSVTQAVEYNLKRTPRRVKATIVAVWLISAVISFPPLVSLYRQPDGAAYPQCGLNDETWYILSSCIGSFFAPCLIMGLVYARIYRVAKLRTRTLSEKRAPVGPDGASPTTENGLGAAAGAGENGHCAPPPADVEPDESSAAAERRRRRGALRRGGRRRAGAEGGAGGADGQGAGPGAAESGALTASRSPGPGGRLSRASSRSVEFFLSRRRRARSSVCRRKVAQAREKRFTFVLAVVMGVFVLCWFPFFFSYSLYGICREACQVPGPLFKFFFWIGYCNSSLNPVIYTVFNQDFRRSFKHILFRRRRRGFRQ

As usually defined, the inhibition is the change of the read-out against control, counted positive when it falls. As for `Cc1c(NC(=O)CCc2ccc(S(=O)(=O)N3CCOCC3)cc2)c(=O)n(-c2ccccc2)n1C`, the cell count in assay [1] stood at 575. Further, the inhibition is 4.1% (inactive) in assay [1], -86.1% (inactive) in assay [3], -8.63% (inactive) in assay [7] and 5.48% (inactive) in assay [8]. The inhibition of aggregation in assay [2] is -26.2% (inactive). For the same compound, the nuclei count in assay [2] turned out to be 119%; in assay [3], 112%. In assay [4], the fluorescence slope was -0.527 (inactive). The NADPH fluorescence slope in assay [5] is -1.9e-05 (inactive). Moreover, in assay [6], the slope is 0.00736 (inactive).
`CCn1nc(CC(=O)Nc2nnc(CC(=O)N3CCCCC3)s2)c2ccccc2c1=O`: in assay [1], the cell count is 385. Besides, the inhibition was 0.2% (inactive) in assay [1], -289% (inactive) in assay [3], 8.15% (inactive) in assay [7] and 25.2% (inactive) in assay [8]. In addition, in assay [2], the inhibition of aggregation is 2.9% (inactive). For the same compound, the nuclei count came out at 104% in assay [2] and 95.9% in assay [3]. Besides, in assay [4], the fluorescence slope was -0.437 (inactive). In addition, the NADPH fluorescence slope in assay [5] is -2.5e-05 (inactive). In assay [6], the slope was 0.00348 (inactive).
As to `Cc1cccc(NC(=O)c2cc(NC(=O)c3ccco3)ccc2N2CCCCC2)c1`, in assay [1], the cell count came to 635. In addition, the inhibition in assay [1] was -3.9% (inactive); in assay [3], -48.5% (inactive); in assay [7], 8.72% (inactive); in assay [8] it was 8.79% (inactive). For the same compound, the inhibition of aggregation in assay [2] is -3.7% (inactive). Also, the nuclei count turned out to be 113% in assay [2] and 107% in assay [3]. For the same compound, in assay [4], the fluorescence slope is -0.52 (inactive). The NADPH fluorescence slope in assay [5] is -1.8e-05 (inactive). The slope in assay [6] was 0.0032 (inactive).
With `Cc1ccccc1C(=O)NC1CCN(Cc2nnnn2CCc2ccccc2)CC1`, the cell count in assay [1] was determined as 597. Also, the inhibition in assay [1] is -10.4% (inactive); in assay [3], 0.8% (inactive); in assay [7], 5.02% (inactive); in assay [8], 33.8% (inactive). Moreover, in assay [2], the inhibition of aggregation is -10.6% (inactive). Also, the nuclei count in assay [2] is 107%; in assay [3], 102%. Also, the fluorescence slope in assay [4] was -0.491 (inactive). In addition, the NADPH fluorescence slope in assay [5] was -3.4e-05 (inactive). Besides, the slope in assay [6] is 0.0062 (inactive).
Turning to `CC(=O)c1ccc(OCC(O)CN2CC(C)OC(C)C2)cc1` (centres undefined), the cell count in assay [1] was determined as 310. In addition, the inhibition in assay [1] is 8.6% (inactive); in assay [3], 0.4% (inactive); in assay [7], 9.28% (inactive); in assay [8], 16.8% (inactive). In addition, in assay [2], the inhibition of aggregation was 15% (inactive). Moreover, the nuclei count in assay [2] amounted to 92.4%; in assay [3] it was 98.9%. Moreover, the fluorescence slope in assay [4] was -0.613 (inactive). Also, the NADPH fluorescence slope in assay [5] was 9.2e-06 (inactive). Besides, in assay [6], the slope was 0.00724 (inactive).
In the case of `COc1cccc(C2=NOC(C(=O)N3CCc4ccccc4C3)C2)c1` (centres undefined), in assay [1], the cell count was determined as 606. Besides, the inhibition in assay [1] is 4.7% (inactive); in assay [3] it was 10.4% (inactive); in assay [7] it was -5.64% (inactive); in assay [8] it was -15% (inactive). Further, the inhibition of aggregation in assay [2] is 11% (inactive). Besides, the values for the nuclei count in assay [2] and in assay [3] were 97.3% and 107%, respectively. Moreover, in assay [4], the fluorescence slope is -0.605 (inactive). The NADPH fluorescence slope in assay [5] was -4.1e-05 (inactive). In assay [6], the slope is 0.00592 (inactive).
Turning to `COc1ccc(S(=O)(=O)N(C)C2CCN(C)CC2)cc1`, the cell count in assay [1] is 843. Also, the inhibition in assay [1] is -2.3% (inactive); in assay [3], -73.5% (inactive); in assay [7], 7.34% (inactive); in assay [8], 43.8% (inactive). Also, the inhibition of aggregation in assay [2] was -6.3% (inactive). Moreover, the nuclei count in assay [2] was found to be 128%; in assay [3] it was 114%. Moreover, the fluorescence slope in assay [4] is -0.548 (inactive). The NADPH fluorescence slope in assay [5] was -5.5e-05 (inactive). For the same compound, the slope in assay [6] is 0.00699 (inactive).
On to `C/C(Nc1cccc(F)c1)=C(/C#N)C(N)=O`, for which, in assay [1], the cell count is 640. The inhibition in assay [1] is 3.4% (inactive); in assay [3] it was 48.6% (inactive); in assay [7] it was -10.6% (inactive); in assay [8], -10.3% (inactive). For the same compound, the inhibition of aggregation in assay [2] is 1.6% (inactive). The nuclei count in assay [2] was 104%; in assay [3] it was 106%. Moreover, in assay [4], the fluorescence slope is -0.361 (inactive). The NADPH fluorescence slope in assay [5] is -3.8e-05 (inactive). Further, the slope in assay [6] was 0.00545 (inactive).
As for `CCOC(=O)CN(C(=O)c1ccccc1)c1ccccc1C`, the cell count in assay [1] was 600. The inhibition in assay [1] was -2.5% (inactive); in assay [3], 36% (inactive); in assay [7], 3.43% (inactive); in assay [8] it was 31% (inactive). In addition, the inhibition of aggregation in assay [2] was -11.5% (inactive). In addition, the nuclei count was determined as 108% in assay [2] and 72.6% in assay [3]. The fluorescence slope in assay [4] is -0.419 (inactive). Besides, the NADPH fluorescence slope in assay [5] was 1.1e-05 (inactive). Also, in assay [6], the slope was 0.00342 (inactive).
`Cc1ccc(CCNC(=O)C2CCN(S(=O)(=O)c3ccc4c(c3)CCC(=O)N4)CC2)cc1`: in assay [1], the cell count amounted to 742. Further, the inhibition in assay [1] is 2.2% (inactive); in assay [3] it was 27% (inactive); in assay [7] it was -8.22% (inactive); in assay [8], -0.993% (inactive). The inhibition of aggregation in assay [2] was -19.2% (inactive). Also, the values for the nuclei count in assay [2] and in assay [3] were 114% and 102%, respectively. The fluorescence slope in assay [4] is -0.56 (inactive). The NADPH fluorescence slope in assay [5] was 1.8e-05 (inactive). For the same compound, the slope in assay [6] was 0.00653 (inactive).
For the compound `CCOC(=O)c1cn(CC)c2cc(N3CCOCC3)c(F)cc2c1=O`, the cell count in assay [1] worked out at 249. Also, the inhibition in assay [1] was -5.5% (inactive); in assay [3], -45.9% (inactive); in assay [7] it was 3.57% (inactive); in assay [8] it was 10.9% (inactive). Also, in assay [2], the inhibition of aggregation is 4.6% (inactive). Besides, the nuclei count was found to be 72.9% in assay [2] and 114% in assay [3]. The fluorescence slope in assay [4] is -0.592 (inactive). Also, the NADPH fluorescence slope in assay [5] was -1e-05 (inactive). The slope in assay [6] was 0.00553 (inactive).
For `Cc1cc(C)nc(NC(=O)c2c(-c3c(Cl)cccc3Cl)noc2C)n1`, in assay [1], the cell count was determined as 648. Also, the inhibition in assay [1] was 2% (inactive); in assay [3], -7.8% (inactive); in assay [7], -2.48% (inactive); in assay [8], 7.12% (inactive). For the same compound, the inhibition of aggregation in assay [2] is 3.9% (inactive). Further, the nuclei count was found to be 95.5% in assay [2] and 109% in assay [3]. Besides, the fluorescence slope in assay [4] is -0.435 (inactive). Moreover, the NADPH fluorescence slope in assay [5] was 7.7e-06 (inactive). Further, in assay [6], the slope is 0.00547 (inactive).
As for `CCC(C(=O)OCC(=O)Nc1c(C)n(C)n(-c2ccccc2)c1=O)c1ccccc1` (centres undefined), the cell count in assay [1] is 640. The inhibition is 6.8% (inactive) in assay [1], -53% (inactive) in assay [3], 7.71% (inactive) in assay [7] and 15.4% (inactive) in assay [8]. Also, in assay [2], the inhibition of aggregation is 5.9% (inactive). Moreover, the nuclei count in assay [2] came to 89.5%; in assay [3], 122%. Further, in assay [4], the fluorescence slope was -0.539 (inactive). Besides, the NADPH fluorescence slope in assay [5] is 5.3e-06 (inactive). The slope in assay [6] was 0.00674 (inactive).
Regarding `Cc1cnc(C(=O)OCC(=O)Nc2ccc(Oc3ccccc3)cc2)cn1`, the cell count in assay [1] is 566. The inhibition in assay [1] is -16.3% (inactive); in assay [3], -1.5% (inactive); in assay [7], -29.5% (inactive); in assay [8], -39.7% (inactive). Also, the inhibition of aggregation in assay [2] was -29.2% (inactive). The nuclei count was determined as 107% in assay [2] and 122% in assay [3]. The fluorescence slope in assay [4] is -0.367 (inactive). For the same compound, the NADPH fluorescence slope in assay [5] is -8.3e-06 (inactive). In addition, the slope in assay [6] was 0.00457 (inactive).
